TGFb SMAD3 inh: qHTS for Inhibitors of TGF-b. HepG2 CAGA-GFP TGF-b/SMAD3 reporter, GFP fluorescence, 18 h; TGF-beta stimulated, 500 pg/mL final. Potency, µM (titrated, usually from 46.1 µM), for inactives: at the top dose activity, negative = inhibition, most hits filed as inhibitors. 1.2% of 410,000 active. AID 588855, 2011; also: potency is read from the fitted curve at half-maximal effect; % is scaled to controls: 0 for no effect and ±100 for the full control effect; nearly all actives have a fitted effect of over 65% in size
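Per well, imaged GFP fluorescence of HEPG2 CAGA-GFP cells gives the signal; cells get compound, then TGF-beta (500 pg/mL final), 18 h at 37 degrees C; %Activity versus -TGF-beta and +DMSO controls.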
TDP1 cell CPT: qHTS for Inhibitors of human tyrosyl-DNA phosphodiesterase 1 (TDP1): qHTS in cells in presence of CPT; chicken DT40 Tdp1-/-;hTDP1 cells + 20 nM CPT, ATP luminescence, 48 h; Potency, µM (series often up to 46.2 µM), for inactives: top-dose activity change, negative = growth inhibition, actives largely listed as inhibitors; 12% of 420,000 active; also: potency is read from the fitted curve at half-maximal effect; % is scaled to controls: 0 for no effect and ±100 for the full control effect; nearly all actives have a fitted effect of over 55% in size
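Chicken DT40 Tdp1-/- cells complemented with human TDP1, 400 cells/well, exposed to compounds plus 20 nM camptothecin for at least 48 h at 37 C; viability read as ATP content by CellTiter-Glo luminescence.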
TDP1 cell noCPT: qHTS for Inhibitors of human tyrosyl-DNA phosphodiesterase 1 (TDP1): qHTS in cells in absence of CPT; DT40 Tdp1-/- hTDP1 cells, no CPT, ATP luminescence, 48 h; Potency, µM (series often up to 46.2 µM), inactives show top-dose activity change, negative = growth inhibition, usual class: inhibitors; 15% of 420,000 active; AID 686978, 2013; also: potency is read from the fitted curve at half-maximal effect; % is scaled to controls: 0 for no effect and ±100 for the full control effect; nearly all actives have a fitted effect of over 55% in size
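Growth of hTDP1-complemented DT40 Tdp1-knockout cells is measured by ATP luminescence after at least 48 hr compound exposure at 37 °C, with DMSO substituting for the 20 nM CPT used in the parallel screen.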
TDP1 block: qHTS Assay for Inhibitors of Tyrosyl-DNA Phosphodiesterase (TDP1); Tyrosyl-DNA phosphodiesterase 1 (Homo sapiens), Q9NUW8; recombinant TDP1, AlphaScreen DNA substrate cleavage; Potency, µM (doses to about 130 µM), for inactives: top-dose activity change, negative = inhibition, most hits filed as inhibitors; 0.28% of 350,000 active; AID 485290, 2010; also: potency is read from the fitted curve at half-maximal effect; % is scaled to controls: 0 for no effect and ±100 for the full control effect; nearly all actives have a fitted effect of over 40% in size
Target sequence (Q9NUW8 whole entry, looked up): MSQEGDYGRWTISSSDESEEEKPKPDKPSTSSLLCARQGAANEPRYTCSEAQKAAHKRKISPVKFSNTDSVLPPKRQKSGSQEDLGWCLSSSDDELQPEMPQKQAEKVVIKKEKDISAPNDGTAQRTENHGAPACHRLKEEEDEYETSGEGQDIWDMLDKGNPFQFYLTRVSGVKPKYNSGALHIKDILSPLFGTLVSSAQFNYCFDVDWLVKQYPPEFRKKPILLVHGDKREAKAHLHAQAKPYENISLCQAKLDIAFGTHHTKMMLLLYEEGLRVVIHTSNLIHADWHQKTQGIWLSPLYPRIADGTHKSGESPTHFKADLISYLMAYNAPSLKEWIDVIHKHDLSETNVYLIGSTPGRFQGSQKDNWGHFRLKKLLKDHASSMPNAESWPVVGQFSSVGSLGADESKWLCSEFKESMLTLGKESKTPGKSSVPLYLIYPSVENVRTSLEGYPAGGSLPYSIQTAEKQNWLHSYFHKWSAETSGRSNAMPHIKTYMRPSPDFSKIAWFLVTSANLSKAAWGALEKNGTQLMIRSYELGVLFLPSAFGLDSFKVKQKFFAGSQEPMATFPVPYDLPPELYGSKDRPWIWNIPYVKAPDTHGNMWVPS
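Here, a 5' biotin and 3' phosphotyrosine-FITC DNA oligonucleotide reports Tdp1 activity: intact substrate bridges AlphaScreen beads, while cleavage leaves a 3' phosphate and drops signal. All incubations at room temperature.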
HepG2 tox: qHTS for Inhibitors of TGF-b: Cytotox Counterscreen; AID 588856, 2011; Potency, µM (highest dose often 46.1 µM), inactives show top-dose activity change, negative = cytotoxicity, usual class: cytotoxic; 0.76% of 410,000 active; HepG2 CAGA-GFP viability, ATP luminescence, 18 h; also: potency is read from the fitted curve at half-maximal effect
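CellTiter-Glo luminescence gave cytotoxicity after 18 hours at 37 degrees C. The cells were HepG2 CAGA-GFP in 1% FBS DMEM, stimulated with 500 pg/mL TGF-beta after compound addition. %Activity was normalised to no-cell wells (complete cell-killing) and DMSO (no toxicity), and curves were fitted and classified.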
IL1B secr inh: qHTS for Inhibitors of Inflammasome Signaling: IL-1-beta AlphaLISA Primary Screen; THP-1 LPS/ATP IL-1B secretion, AlphaLISA, 16 h; hits give low values; activity change, % at 57.5 µM; 4.7% of 360,000 active; in the data active = activity change below about -50%; inconclusive = mostly about -30% to -49%; also: % is scaled to controls: 0 for no effect and ±100 for the full control effect
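THP-1 cells pretreated 1 hr with compounds (up to 57.5 uM final), then stimulated with LPS (250 ng/mL final) plus ATP (1.25 mM final); secreted IL-1B measured by AlphaLISA after 16 hr, decreased signal indicating inhibition.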
An asterisk follows results filed as active; ? = inconclusive; / = no result shown; [ ] = dose if it differs, or a comment. An excerpt weighted towards active compounds, which were near 19% of everything screened. Unless noted, calls follow the shape of the dose curve; as a rule, active = well fitted curve in the direction sought with a large enough effect; inconclusive = small, poorly fitted or top-dose-only effect, or another doubt; inactive = no such curve, though single readings can be large; an effect the other way counts as inactive or inconclusive.

SMILES	TGFb SMAD3 inh	TDP1 cell CPT	TDP1 cell noCPT	TDP1 block	HepG2 tox	IL1B secr inh
COc1ccc(/C=N/Nc2ccccn2)cc1OC	-12%	?	16µM*	7%	-23%	-15
Cn1nc(C(C)(C)C)cc1NC(=O)C1(C)CCN1C(=O)Cc1ccc(-c2ccccc2)cc1 (stereo unspecified)	?	15µM*	18µM*	/	-32%	-12
O=C(Cn1c(=O)c2cccn2c2ccc(F)cc21)N1CCN(c2ccccc2F)CC1	0%	-19%	-20%	-3%	-20%	/
CCOc1ccc2nc(NC(=S)N(C)C)sc2c1	-25%	1.3µM*	1.2µM*	8%	-20%	-14
COc1ccc(-c2cn3c(C)c(C(=O)Nc4cccc(C)n4)sc3n2)cc1	4%	?	23µM*	8%	-19%	34
CCCCC(C)Sc1nc2c([nH]1)c(=S)n(C)c(=O)n2C (stereo unspecified)	?	3.7µM*	5.2µM*	/	3%	-99*
Cc1nc2nc(SCc3c(F)cccc3Cl)nn2c(C)c1Cc1ccccc1	?	13µM*	8.2µM*	5%	-26%	/
O=C(CCc1ccccc1)Nc1cccc(S(=O)(=O)N2CCOCC2)c1	2%	?	?	1%	-4%	-3
CC(C)COC(=O)N1CCCCC1c1cc(C(=O)NCc2ccccc2)no1 (stereo unspecified)	13%	18µM*	?	/	3%	-10
Cc1cc(C)n2nc(SCc3ccc(F)cc3Cl)nc2n1	-14%	-15%	-12%	/	-27%	?
COc1cccc(C(c2nnnn2-c2c(C)cccc2C)N2CCN(C/C=C/c3ccccc3)CC2)c1OC (stereo unspecified)	?	?	?	/	-3%	0
COc1ccc(NC(C)C(=O)N/N=C/c2c(O)ccc3ccccc23)cc1 (stereo unspecified)	-9%	4.6µM*	5.8µM*	/	-12%	144
Cc1cc(C)nc(Nc2nc3ccccc3o2)n1	6%	-3%	?	/	0%	-76*
CN1CCN(c2ncnc3c2cnn3-c2cccc(Cl)c2)CC1	18%	16µM*	16µM*	0%	-13%	/
Cn1c(SCc2ccccc2)nnc1-c1c[nH]c2ccccc12	-2%	?	?	10%	16%	-17
S=C(Nc1cc(Cl)ccc1Oc1ccccc1)N1CCN(c2ccccn2)CC1	?	?	?	/	-9%	-79*
CC(=O)N1CCN(C(=O)CCCNC(=O)c2ccc(Cl)cc2)CC1	1%	18%	1%	/	16%	6
C=CCc1ccccc1OCC(O)CN(C(C)C)C(C)C (stereo unspecified)	-4%	-24%	23µM*	4%	3%	-17
CSc1nc2ccc3nc(NC(=O)c4ccc(C)cc4)sc3c2s1	6%	4%	?	2%	6%	-13
COc1ccc(OC)c(C(=O)N(Cc2cc3cccc(C)c3nc2N2CCC(O)CC2)C2CC2)c1	/	4%[9.04 µM]	?	/	/	/
Cc1ccc(Cl)cc1N1CCN(C(=O)Cc2cn(C)c3ccccc23)CC1	?	?	?	5%	-35%	-30
Cc1cc(S(=O)(=O)Nc2cccc(C(=O)O)c2)c(C)c(S(=O)(=O)c2ccccc2)c1	-6%	6%	0%	2%[12.3 µM]	9%	/
Cc1nc2scc(C)n2c(=O)c1S(=O)(=O)NCc1ccc(F)cc1	17%	-5%	-10%	1%	33%	-6
CCOc1ccc(NC(=O)CSc2nnc3c(n2)[nH]c2ccc(S(=O)(=O)N4CCCCC4)cc23)cc1	/	13µM*	16µM*	/	/	/
O=C(OCc1c(F)cccc1Cl)c1cnc2ccccc2n1	-3%	5%	-4%	1%	0%	26
SMILES	TGFb SMAD3 inh	TDP1 cell CPT	TDP1 cell noCPT	TDP1 block	HepG2 tox	IL1B secr inh
C[C@@H](O)CNC(=O)c1[nH]cnc1C(=O)N[C@H](C)c1ccccc1	10%	3%	3%	/	-14%	23
CC(C)n1nc(C(=O)Nc2ccc3c(c2)OCO3)c2ccccc2c1=O	7%	3%	4%	1%	-4%	0
CC(C)C(N)c1csc(NC(=O)Nc2cccc(Cl)c2)n1 (stereo unspecified)	?	?	21µM*	/	-71%	?
CCCCCCNC(=O)O[C@H]1C[C@H](C(=O)OC)[C@H](C(=O)OC)C2CN(S(=O)(=O)c3ccc(C)cc3)C[C@@]21O (stereo partly specified)	?	?	?	/	-71%	-29
COc1cc(C(=O)Nc2nnc(CC(=O)NCc3ccccc3)s2)cc(OC)c1OC	3%	5%	-15%	2%	1%	6
CC(C)(C)C1=CC(=O)C(=O)C(C(C)(C)C)=C1	16µM*	0.65µM*	1.3µM*	-3%	-88%	-65*
COCCNC(=O)C(=O)N/N=C/c1ccc(C(=O)OC)cc1	4%	-4%	0%	0%	6%	-2
Cc1cc(NC(=O)COc2ccccc2C)ccc1NC(=O)c1cccs1	-3%	-61%	12µM*	-14%	-21%	-62*
CCc1ccccc1NC(=O)Cn1nnc(-c2nc(-c3ccc(C)cc3)no2)c1N	/	-22%	-1%	8%	-4%	/
Cc1ccc2c(c1)N(C(=O)CCC(=O)N1CCN(c3ccccn3)CC1)CC(C)O2 (stereo unspecified)	0%	?	?	/	-22%	-12
COc1ccccc1/C=C/C=N/n1c(C2CCCCC2)n[nH]c1=S	-6%	?	16µM*	4%	6%	-3
COC(=O)[C@]1(CC(C)C)N[C@H](c2ccc(-c3ccccc3)cc2)[C@@H]2C(=O)N(C)C(=O)[C@@H]21	-6%	?	?	1%	-11%	-19
O=C(NC(=S)NC1CCCc2ccccc21)c1ccco1 (stereo unspecified)	-23%	16µM*	?	8%	-17%	-9
O=C(C1CCC1)N1CCc2cc(S(=O)(=O)N3CCN(c4ccccc4)CC3)ccc21	-7%	-29%	-20%	-5%	4%	/
O=C(Oc1ccccc1)N1CCC2(CCCN(c3ccncc3)C2)CC1	/	21µM*	15µM*	/	/	/

From PubChem BioAssay
